Measurements published in PubChem BioAssay (NCI).
Compounds without any hit were thinned out: in the full panel of roughly 79,000, 15% have a hit. A number with no mark means an inactive call. Calls of active or inactive are those of the source. No stated cut-off is given here; in the data, active means growth inhibition above about 70%; inactive means the rest.

Tests used:
[1] = NCI Yeast Anticancer Drug Screen. Data for the rad50 strain (AID 155);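 further: 0% = growth of vehicle-only cultures of the same strain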; conditions: S. cerevisiae rad50 strain growth inhibition; at 50.0 µM; active compounds read high
In short: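 Cells are treated with compound, grown, and their growth is then scored against vehicle-only cultures of the same repair-deficient yeast strain.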

[2] = NCI Yeast Anticancer Drug Screen. Data for the mec2-1 strain (AID 157); conditions: S. cerevisiae mec2-1 strain, at 50.0 µM, active compounds read high
In short: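 Compounds were applied to mec2-1 yeast cells. Their growth was then compared with that of vehicle-treated cultures to give growth inhibition.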

[3] = NCI Yeast Anticancer Drug Screen. Data for the sgs1 mgt1 strain (AID 161);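 further: 0% = growth of cultures given vehicle only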; conditions: S. cerevisiae sgs1 mgt1 strain, at 50.0 µM, active compounds read high
In short: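 Yeast cells carrying a defined DNA-repair defect were exposed to test compounds. Growth inhibition was measured relative to vehicle-treated controls.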

[4] = NCI Yeast Anticancer Drug Screen. Data for the cln2 rad14 strain (AID 165);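 further: 0% = growth equal to vehicle treated cultures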; conditions: S. cerevisiae cln2 rad14 strain, at 50.0 µM, active compounds read high
In short: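 Strain: cln2 rad14 yeast, altered in cell cycle control and DNA damage repair. Read-out: growth inhibition vs vehicle.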

[5] = NCI Yeast Anticancer Drug Screen. Data for the bub3 strain (AID 167); conditions: S. cerevisiae bub3 mutant strain, at 50.0 µM, active compounds read high
In short: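 Part of a panel of yeast mutants defective in DNA damage repair or cell cycle regulation. Each strain is grown with compound, and inhibition is calculated relative to solvent-treated cultures.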

[6] = NCI Yeast Anticancer Drug Screen. Data for the mlh1 rad18 strain (AID 175); conditions: S. cerevisiae mlh1 rad18 strain growth inhibition; at 50.0 µM; active compounds read high
In short: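 A repair-deficient yeast strain is exposed to test compound, and growth is scored relative to vehicle-treated controls.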

With `CC(C(N)=O)C(=O)c1ccccc1` (stereo unspecified) the growth inhibition [1] was 9.9%, the growth inhibition [2] was -12.4% and the growth inhibition [3] was -24.3%. For the same molecule, the growth inhibition [4] was -7.15%, the growth inhibition [5] was -21.2% and the growth inhibition [6] was 0.15%.
`CC(=O)C(Cc1ccccc1)(Cc1ccccc1)C(C)=O` showed a growth inhibition [1] of 3.3%, a growth inhibition [2] of -0.95% and a growth inhibition [3] of -8.3%. For the same molecule, the growth inhibition [4] was 7.45%, the growth inhibition [5] was 1.35% and the growth inhibition [6] was 2%.
In the case of `CN(Cc1ccccc1)C(=O)c1cccc(C(=O)N(C)Cc2ccccc2)c1`, the growth inhibition [1] is reported as 9.85%, the growth inhibition [2] is reported as 22.5% and the growth inhibition [3] is reported as 19.1%. For the same molecule, the growth inhibition [4] was 13.8%, the growth inhibition [5] was 21.7% and the growth inhibition [6] was 17.6%.
Work on `Nc1ccc2[nH]c(=S)sc2c1` yielded a growth inhibition [1] of 11.2%, a growth inhibition [2] of 16.4% and a growth inhibition [3] of -7.2%. It also gave a growth inhibition [4] of -1.6%, a growth inhibition [5] of -0.65% and a growth inhibition [6] of 3.35%.
For `CCc1occc(=O)c1O`, the growth inhibition [1] was 16.6%, the growth inhibition [2] was -6.95% and the growth inhibition [3] was -1.75%. It also gave a growth inhibition [4] of 1.75%, a growth inhibition [5] of 16.8% and a growth inhibition [6] of -9.1%.
With `O=[N+]([O-])c1ccc(OC(=S)N2CCOCC2)cc1` the growth inhibition [1] was -7.05%, the growth inhibition [2] was 9.3% and the growth inhibition [3] was -8.3%. It also gave a growth inhibition [4] of 0.15%, a growth inhibition [5] of -10.2% and a growth inhibition [6] of -0.65%.
In the case of `FC(F)(F)c1cccc(CSCc2c(CSCc3cccc(C(F)(F)F)c3)c(CSCc3cccc(C(F)(F)F)c3)c(CSCc3cccc(C(F)(F)F)c3)c(CSCc3cccc(C(F)(F)F)c3)c2CSCc2cccc(C(F)(F)F)c2)c1`, the growth inhibition [1] is reported as -12.7%, the growth inhibition [2] is reported as -2.5% and the growth inhibition [3] is reported as -6.35%. It also gave a growth inhibition [4] of 12.2%, a growth inhibition [5] of -7.65% and a growth inhibition [6] of 7.45%.
`Cc1ccc(C(=O)CCC(=O)OCC(=O)c2ccc(-c3ccccc3)cc2)cc1` showed a growth inhibition [1] of -7.95%, a growth inhibition [2] of 11.3% and a growth inhibition [3] of -1%. For the same molecule, the growth inhibition [4] was 14.8%, the growth inhibition [5] was -6% and the growth inhibition [6] was -20.1%.
Molecule `N#C/C(=C/c1cccc2ccccc12)C(=O)c1ccccc1` has a growth inhibition [1] of 36.9%, a growth inhibition [2] of -2.75% and a growth inhibition [3] of 3.6%. It also gave a growth inhibition [4] of 26.9%, a growth inhibition [5] of -3.75% and a growth inhibition [6] of -5.5%.
`CC(=O)N(C(C)=O)C(CS)C(=O)O` (stereo unspecified) gave a growth inhibition [1] of 4.1%, a growth inhibition [2] of -11.8% and a growth inhibition [3] of 2.85%. The growth inhibition [4] was 14.8%, the growth inhibition [5] was 9.05% and the growth inhibition [6] was 2.6%.
Molecule `CCC(=O)OC1C(OC2C(C)C(OC3CC(C)(OC)C(O)C(C)O3)C(C)C(=O)OC(CC)C(C)(O)C(O)C(C)C(=O)C(C)CC2(C)O)OC(C)CC1N(C)C` (stereo unspecified) has a growth inhibition [1] of -18.1%, a growth inhibition [2] of -28.1% and a growth inhibition [3] of -31.2%. For the same molecule, the growth inhibition [4] was 5.7%, the growth inhibition [5] was -3% and the growth inhibition [6] was -76.8%.
Molecule `N#CC(c1ccccc1)N(CCc1ccccc1)C(=O)c1ccc(C(=O)N(CCc2ccccc2)C(C#N)c2ccccc2)cc1` (stereo unspecified) has a growth inhibition [1] of 15.2%, a growth inhibition [2] of 26.9% and a growth inhibition [3] of 7.8%. For the same molecule, the growth inhibition [4] was 13.8%, the growth inhibition [5] was 6.6% and the growth inhibition [6] was -11.3%.
Work on `c1ccc(Sc2cc(Sc3ccccc3)c3cccccc2-3)cc1` yielded a growth inhibition [1] of 17.9%, a growth inhibition [2] of -21.9% and a growth inhibition [3] of -27.4%. For the same molecule, the growth inhibition [4] was -6.05%, the growth inhibition [5] was 5.25% and the growth inhibition [6] was 3.2%.
In the case of `CCOC(=O)C(C(=O)/C=C\c1ccccc1)(C(c1ccccc1)c1ccccc1)C(c1ccccc1)c1ccccc1`, the growth inhibition [1] is reported as -9.7%, the growth inhibition [2] is reported as 14.7% and the growth inhibition [3] is reported as 5%. For the same molecule, the growth inhibition [4] was -38.5%, the growth inhibition [5] was 2.9% and the growth inhibition [6] was 2.1%.
`NS(=O)(=O)c1ccc(Nc2c3ccccc3nc3c(C(=O)NCCO)cccc23)cc1` showed a growth inhibition [1] of 51.8%, a growth inhibition [2] of -30.2% and a growth inhibition [3] of -15.9%. The growth inhibition [4] was -3.1%, the growth inhibition [5] was -10.6% and the growth inhibition [6] was -1.9%.
With `CC(COCc1ccccc1)C1OC(C)(C)OC(C#N)C1C` (stereo unspecified) the growth inhibition [1] was -1.05%, the growth inhibition [2] was -1.4% and the growth inhibition [3] was -4.8%. It also gave a growth inhibition [4] of -20.4%, a growth inhibition [5] of 11.7% and a growth inhibition [6] of 14.3%.
`CC(C)(C)[N]=[V]([Cl])([Cl])[Cl]` gave a growth inhibition [1] of 3.65%, a growth inhibition [2] of -0.65% and a growth inhibition [3] of -7.3%. The growth inhibition [4] was -6.35%, the growth inhibition [5] was -10.6% and the growth inhibition [6] was -10.1%.
For `Cc1nc(/N=C(\N)Nc2ccc(Cl)c(Cl)c2)[nH]c(=O)c1Cc1ccccc1`, the growth inhibition [1] was 2.3%, the growth inhibition [2] was 1.65% and the growth inhibition [3] was -10.1%. For the same molecule, the growth inhibition [4] was -6.75%, the growth inhibition [5] was -5.05% and the growth inhibition [6] was 3.65%.
With `Cn1c(=O)c2c(nc3n(C)c(=O)c4ccccc4n23)n(C)c1=O` the growth inhibition [1] was 64.7%, the growth inhibition [2] was 32.8% and the growth inhibition [3] was -8.15%. It also gave a growth inhibition [4] of 7.3%, a growth inhibition [5] of 5.45% and a growth inhibition [6] of 45.6%.
In the case of `C[N+](C)([O-])CCCNc1ccnc2cccc([N+](=O)[O-])c12`, the growth inhibition [1] is reported as 24.1%, the growth inhibition [2] is reported as 6.6% and the growth inhibition [3] is reported as 28.9%. For the same molecule, the growth inhibition [4] was 8.4%, the growth inhibition [5] was 9.95% and the growth inhibition [6] was -21.4%.
With `O=C(Nc1ccc(Cl)cc1)Nc1nnc(-c2ccc(F)cc2)o1` the growth inhibition [1] was 5.5%, the growth inhibition [2] was 9.25% and the growth inhibition [3] was 7.75%. It also gave a growth inhibition [4] of -70.3%, a growth inhibition [5] of -25% and a growth inhibition [6] of 17.4%.
Work on `N#C/C(=C/c1ccc[nH]1)C(=O)O` yielded a growth inhibition [1] of -11.6%, a growth inhibition [2] of -10.2% and a growth inhibition [3] of -6.9%. For the same molecule, the growth inhibition [4] was -1%, the growth inhibition [5] was -5.05% and the growth inhibition [6] was -25.9%.
`Cc1csc(NNC(=O)Nc2ccccc2)n1` showed a growth inhibition [1] of 36.7%, a growth inhibition [2] of 14.2% and a growth inhibition [3] of -35.5%. For the same molecule, the growth inhibition [4] was 18.4%, the growth inhibition [5] was -8.65% and the growth inhibition [6] was 7.5%.
For `COc1ccc(/C(=N\NC(=O)C(N)=O)C(c2ccc(OC)cc2)C2(O)C(=O)Nc3c(Cl)cccc32)cc1` (stereo unspecified), the growth inhibition [1] was -9.45%, the growth inhibition [2] was -15.4% and the growth inhibition [3] was -49.5%. The growth inhibition [4] was 32.5%, the growth inhibition [5] was 0.3% and the growth inhibition [6] was -23.1%.
In the case of `CC(C)/C(Cl)=N/OC(=O)Nc1ccc(Cl)c(Cl)c1`, the growth inhibition [1] is reported as 85.5% (active), the growth inhibition [2] is reported as 90.8% (active) and the growth inhibition [3] is reported as 92.3% (active). The growth inhibition [4] was 84.8% (active), the growth inhibition [5] was 88.9% (active) and the growth inhibition [6] was 82.8% (active).
For `Cc1c(C)c2ccc(OCC(O)COC(C)C)c(C)c2oc1=O` (stereo unspecified), the growth inhibition [1] was -10.7%, the growth inhibition [2] was -5.5% and the growth inhibition [3] was -2.15%. The growth inhibition [4] was -5.95%, the growth inhibition [5] was -1.95% and the growth inhibition [6] was -29.6%.
In the case of `Cc1nc(-n2nc(-c3ccccc3)cc2-c2ccccc2)sc1C(=O)/C=C/c1ccccc1`, the growth inhibition [1] is reported as 6.95%, the growth inhibition [2] is reported as 18.9% and the growth inhibition [3] is reported as 14.7%. For the same molecule, the growth inhibition [4] was 9.1%, the growth inhibition [5] was 29.6% and the growth inhibition [6] was 12.9%.
Work on `CC(=O)CC(=O)OC1CCCC(C)C1` (stereo unspecified) yielded a growth inhibition [1] of -9.55%, a growth inhibition [2] of 1% and a growth inhibition [3] of -17.9%. It also gave a growth inhibition [4] of -39.4%, a growth inhibition [5] of -22.8% and a growth inhibition [6] of -15.2%.
Molecule `CCCCCCCCCCCCCC(=O)OC` has a growth inhibition [1] of 27.6%, a growth inhibition [2] of 15.3% and a growth inhibition [3] of 16.5%. For the same molecule, the growth inhibition [4] was -9.3%, the growth inhibition [5] was -1.4% and the growth inhibition [6] was 31.4%.
With `CC(C)n1c(=S)[nH]c2c(=O)[nH]c(=O)[nH]c21` the growth inhibition [1] was -30.9%, the growth inhibition [2] was -22.4% and the growth inhibition [3] was 0.05%. It also gave a growth inhibition [4] of -53.2%, a growth inhibition [5] of 10.8% and a growth inhibition [6] of -17.4%.
Molecule `O=C1NC(=O)C(CCBr)N1` (stereo unspecified) has a growth inhibition [1] of -21.1%, a growth inhibition [2] of -6.85% and a growth inhibition [3] of -10.3%. It also gave a growth inhibition [4] of -3.8%, a growth inhibition [5] of -13.8% and a growth inhibition [6] of 5.7%.
For `COc1cc2c(cc1O)CN1Cc3c(ccc(OC)c3O)C2C1` (stereo unspecified), the growth inhibition [1] was -16%, the growth inhibition [2] was -14.4% and the growth inhibition [3] was -1.8%. The growth inhibition [4] was -1.15%, the growth inhibition [5] was -11.5% and the growth inhibition [6] was 0.65%.
For `COc1c(NC(=O)c2ccc([N+](=O)[O-])cc2)cccc1[N+](=O)[O-]`, the growth inhibition [1] was 0.45%, the growth inhibition [2] was 14.3% and the growth inhibition [3] was 5.1%. It also gave a growth inhibition [4] of -0.2%, a growth inhibition [5] of 32.2% and a growth inhibition [6] of 20.4%.
Molecule `O=C(NNC(=S)Nc1cccc(Cl)c1)c1ccncc1` has a growth inhibition [1] of 21.8%, a growth inhibition [2] of 6.5% and a growth inhibition [3] of 26.6%. It also gave a growth inhibition [4] of 9.45%, a growth inhibition [5] of 19.9% and a growth inhibition [6] of -9.55%.
For `Cc1cc(C)c(C)c(Br)c1`, the growth inhibition [1] was 5%, the growth inhibition [2] was 4.6% and the growth inhibition [3] was -0.55%. It also gave a growth inhibition [4] of -33.1%, a growth inhibition [5] of 2.4% and a growth inhibition [6] of 4.9%.
For `Cc1cc2nc(/N=C/c3nc(O)c(C)[nH]3)[nH]c2cc1C`, the growth inhibition [1] was 33.2%, the growth inhibition [2] was 22.4% and the growth inhibition [3] was 59%. For the same molecule, the growth inhibition [4] was 20.4%, the growth inhibition [5] was 14.1% and the growth inhibition [6] was 56%.
